Data taken from PubChem BioAssay AID777 (Sanford-Burnham Center for Chemical Genomics, 2007).
Among all 96,000 compounds or so, about 19,000 (20%) were called active.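 How the source made its calls: active means blocking of liver enzyme CYP2C9 beyond about 50% at 5 µM (limit read from the data); inactive means the rest.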 Not all results are given here.

What follows are compounds tested against Cytochrome P450 2C9 (Homo sapiens) (UniProt P11712) (assay: blockers of cytochrome P450 2C9 activity – biochemical, luminescence, ADME assay, primary screen (AID 777)). Conditions: CYP2C9 Supersomes, luciferin-H conversion, at 5 µM, active compounds read high.
Sequence of Cytochrome P450 2C9 (Homo sapiens) (P11712 whole entry, looked up): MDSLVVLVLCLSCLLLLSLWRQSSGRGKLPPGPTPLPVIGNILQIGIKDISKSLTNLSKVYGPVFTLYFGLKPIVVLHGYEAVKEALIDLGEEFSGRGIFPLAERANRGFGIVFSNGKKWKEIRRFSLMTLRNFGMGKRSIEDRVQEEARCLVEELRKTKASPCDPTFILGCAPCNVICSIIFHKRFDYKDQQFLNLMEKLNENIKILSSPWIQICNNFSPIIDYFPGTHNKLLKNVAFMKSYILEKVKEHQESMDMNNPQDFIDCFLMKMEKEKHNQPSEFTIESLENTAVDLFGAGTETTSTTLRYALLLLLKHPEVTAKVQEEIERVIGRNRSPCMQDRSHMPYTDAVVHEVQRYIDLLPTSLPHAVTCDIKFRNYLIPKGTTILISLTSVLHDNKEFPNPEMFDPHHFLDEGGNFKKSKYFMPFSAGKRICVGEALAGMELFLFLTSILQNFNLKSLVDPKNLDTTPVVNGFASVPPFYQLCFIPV

SMILES | inhibition
Cc1ccc(-c2nn(-c3ccccc3)cc2/C=N/NC(=O)c2ccc3c(c2)OCO3)cc1 | 76.1% (active)
O=C(CCCCCn1c(=O)[nH]c2ccccc2c1=O)NCCc1c[nH]c2ccccc12 | 63.8% (active)
Cc1[nH][nH]c(=O)c1N=Nc1ccccc1 | 25.4% (inactive)
Cc1ccc(-c2c3c(=O)n(C)c(=O)n(C)c3cn2-n2cnnc2)cc1 | -7.5% (inactive)
CCC(Sc1nncn1C)C(=O)Nc1nnc(-c2ccc(Cl)cc2)s1 (centres undefined) | 32.9% (inactive)
COc1ccc(N2CCN(C(=O)CNC(=O)c3ccc(C(C)(C)C)cc3)CC2)cc1 | 22.1% (inactive)
O=C(CN1C2CCC1CC(NC(=O)C1CC1)C2)NCc1ccccc1 (centres undefined) | -10.9% (inactive)
O=C(CC1(O)C(=O)N(CN2CCOCC2)c2ccccc21)c1ccccc1 (centres undefined) | -1% (inactive)
O=C(Nc1nsc(-c2ccccc2)n1)c1ccncc1 | 45.7% (inactive)
COc1ccc(NC(=O)/C(Cl)=C(/Cl)S(=O)Cc2ccc(C)cc2)cn1 (centres undefined) | 52.9% (active)
Cc1ccc(-n2ncc3c(=O)[nH]cnc32)c(C)c1 | 2.5% (inactive)
CCCCn1c(CCCNC(=O)CC)nc2ccccc21 | -16.5% (inactive)
N#CC1=C(SCc2ccccc2)NC(=O)C(C#N)C12CCCC2 (centres undefined) | 46.5% (inactive)
Cc1cc(C)c(S(=O)(=O)N2C=CC(C(F)(F)F)=NCC2)c(C)c1 | 13.2% (inactive)
CCOc1ccccc1C1CC(c2ccccc2)Nc2nc(N)nn21 (centres undefined) | 12.8% (inactive)
Cc1ccc(Nc2nc(CSc3nnnn3-c3ccccc3)cc(=O)[nH]2)cc1 | 42.5% (inactive)
O=S(=O)(CCc1nc2ccccc2o1)c1ccc(Cl)cc1 | -2.3% (inactive)
COc1c(O)cccc1-c1nnn(CCC(=O)OCC(=O)c2ccccc2)n1 | 29% (inactive)
COC(=O)CSc1snnc1-c1ccc(Cl)c(Cl)c1 | 6.6% (inactive)
c1ccc(Nc2n[nH]nc2-c2ccccc2)cc1 | 28.9% (inactive)
O=S1(=O)CCN(Cc2ccccc2Cl)CC1 | 13.3% (inactive)
CCCCN(C)Cc1c(C)[nH]c2ccc(Cl)cc2c1=O | -10.7% (inactive)

SMILES | inhibition
C=CCn1c(N)c(C(=O)OCC(C)C)c2nc3ccccc3nc21 | 28.3% (inactive)
CC(C)COC(=O)C1C2C=CC3(CN(C(C)c4ccc(Br)cc4)C(=O)C13)O2 (centres undefined) | 9.2% (inactive)
Clc1cccc(N=C2NN=C(c3ccc4c(c3)OCCO4)CS2)c1 | 77.7% (active)
Cc1ccc(-c2nnc(-c3ccc(NC(=O)c4cccs4)cc3)o2)cc1 | 56.4% (active)
CCNC(=S)NNC(=O)Cc1ccccc1 | 1.3% (inactive)
CSCCC(C(=O)NC1=NCCS1)N1C(=O)c2ccccc2C1=O (centres undefined) | -3.3% (inactive)
O=C(OC1CCCCC1=O)c1cccc(S(=O)(=O)NCc2ccccc2)c1 (centres undefined) | 43.1% (inactive)
COC(=O)c1cc(NC(=O)C2C3C=CC(C3)C2C(=O)O)cc(C(=O)OC)c1 (centres undefined) | 64.3% (active)
O=P(c1cccs1)(c1cccs1)c1cccs1 | 12.7% (inactive)
Cc1ccc(C)c(S(=O)(=O)n2cnc3ccccc32)c1 | -14.6% (inactive)
Cc1ccc(/C=N/NC(=O)Cn2nc(C)c(Br)c2C)o1 | 23.7% (inactive)
COc1cc(C2C(C(=O)c3ccc(C)o3)=C(O)C(=O)N2Cc2cccnc2)ccc1O (centres undefined) | 19.4% (inactive)
COC(=O)c1ccc(CSc2nncn2C)cc1 | 21.6% (inactive)
CC1Cc2ccccc2N1C(=O)c1cc2sccc2n1Cc1ccccc1 (centres undefined) | 61.6% (active)
Cc1ccc(S(=O)(=O)NCCN2CCOCC2)cc1C | 21.9% (inactive)
CC(=O)OC(C(=O)NCCc1ccccc1)c1cccnc1 (centres undefined) | -7.6% (inactive)
Cc1cc(C)c2nc(SCCC#N)nc(C)c2c1 | -19.9% (inactive)
Cc1cccc(Cn2c(SCCO)nc3c2c(=O)n(C)c(=O)n3C)c1 | 54% (active)
CCN(CC)P(=O)(/C(Cl)=C\Nc1c(C)n(C)n(-c2ccccc2)c1=O)N(CC)CC | -8.4% (inactive)
C=CCn1c(C(C)NC(=O)CC)nc2ccccc21 (centres undefined) | -3.6% (inactive)
COc1ccc2c(CC(=O)Nc3nnc(C4CC4)s3)coc2c1 | 24.7% (inactive)
Cc1ccc(C(=O)CSc2nc3ccccc3c(=O)n2N)o1 | 34.2% (inactive)

SMILES | inhibition
O=C(CSCc1ccc(Cl)cc1)N1CCCCC1 | -83.2% (inactive)
COc1ccc2nc(NC3=NCN(CC4CCCO4)CN3)nc(C)c2c1 (centres undefined) | 1.3% (inactive)
COc1ccc(-n2c(SCC(=O)OC(C)C)nnc2-c2ccccn2)cc1 | -13.5% (inactive)
Cn1c2c(c(=O)n(C)c1=O)CN(Cc1ccco1)CN2 | -11.6% (inactive)
Cc1nc(NNC(=O)c2ccccc2)cc(-c2ccccc2)n1 | 62.7% (active)
CC1CCc2c(sc(NC(=O)c3ccc(Cn4cc(Br)cn4)o3)c2C(N)=O)C1 (centres undefined) | 81.5% (active)
Cc1ncn(C23CC4CC(CC(O)(C4)C2)C3)n1 | 10.7% (inactive)
Cc1cc(C)n(-c2ccc(Cl)c(C(=O)O)n2)n1 | -21% (inactive)
O=C(Cn1cnc2c(cnn2-c2ccccc2)c1=O)NCc1ccccc1 | -7.3% (inactive)
O=C(CN1CCOCC1)Nc1c2c(nc3c1CCC3)CCC2 | -11.6% (inactive)
O=C(c1ccccc1)c1cc(-c2ccccn2)c(N2CCOCC2)s1 | 25% (inactive)
CCN(c1ccccc1)S(=O)(=O)c1ccc(N)cc1 | -137% (inactive)
O=C(NC1CC2CCCC(C1)N2C(=O)N1CCCCC1)C1CCCCC1 (centres undefined) | 25.5% (inactive)
CCn1c(=N)c(S(=O)(=O)c2ccc(F)cc2)cc2c(=O)n3ccccc3nc21 | -0.6% (inactive)
CCOC(=O)c1cc2occc2n1CC(=O)NC1CCC(C)CC1 (centres undefined) | 22% (inactive)
O=C(NCc1ccccn1)c1c(O)c2c([nH]c1=O)CCCC2 | 15% (inactive)
Cc1ccccc1CN1CCN(CC(=O)NCc2ccccn2)C1=O | -9.3% (inactive)
CCOC(=O)c1sc(C)c2c1NC(C)(c1cccc3ccccc13)NC2=O (centres undefined) | 100% (active)
CNC(=S)N1N=C(c2ccccc2)CC1c1ccc(Br)cc1 (centres undefined) | 69.6% (active)
Cc1ccc(C)c(S(=O)(=O)N2CC(=O)Nc3ccccc32)c1 | 12.1% (inactive)
